In assay [1] the test system is Wnt5a (protein binding on small-molecule microarray). As to the kind of experiment: Wnt5a binders on small-molecule microarray, primary screen, biophysical, 635/667 nm fluorescence (AID 1142).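 Further: fluorescence read at 667 nm with signal to noise per printed feature.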 Conditions: 635 nm fluorescence, higher = more signal.
Assay [2] is described as follows: cell viability in Huh7 cells, primary screen, cytotoxicity control for HCV replication inhibitor project, CellTiter-Glo luminescence, basal, 48 h (AID 1143).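 Further: Huh7 hepatoma cells carrying a hepatitis C replication reporter with no stimulus; test concentration not given here.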 Conditions: Huh7 HCV replicon, higher = more signal, called active from +8 up or from −8 down. Background: In ATP-based viability assays light output follows the ATP content of the culture.
Assay [3] can be described thus: P. aeruginosa biofilm formation inhibitors, primary screen, PAO1 strain, BacTiter-Glo luminescence, LB-PBS (AID 1144). Conditions: 12 h, higher = more signal.
The nature of assay [4]: CREB reporter modulators without forskolin, primary screen, cell-based, PC12, CRE-LacZ reporter, unstimulated (AID 1145). The conditions noted are these: no forskolin, luminescence, 4.5 h, higher = more signal, called active from +8 up or from −8 down.
Assay [5] in a line: CREB reporter modulators under forskolin, primary screen, cell-based, PC12, CRE-LacZ reporter, forskolin-stimulated (AID 1146).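 Further: PC12 cells with 6xCRE LacZ reporter stimulated by forskolin 10 µM; beta-galactosidase reporter signal reflecting CREB driven transcription.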 The conditions noted are these: luminescence, 4.5 h, higher = more signal, called active from +8 up or from −8 down.
In assay [6] the target is Streptavidin (Streptomyces avidinii) (UniProt P22629). Nature of the assay: streptavidin binders on small-molecule microarray, primary screen, artefact control for SMM compound annotation, biophysical, 635/667 nm fluorescence (AID 1147).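 Further: signal reflects streptavidin binding to arrayed compounds as a control protein.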 The conditions noted are these: streptavidin binding, higher = more signal.
Chain of Streptavidin (Streptomyces avidinii) (P22629 whole entry, looked up): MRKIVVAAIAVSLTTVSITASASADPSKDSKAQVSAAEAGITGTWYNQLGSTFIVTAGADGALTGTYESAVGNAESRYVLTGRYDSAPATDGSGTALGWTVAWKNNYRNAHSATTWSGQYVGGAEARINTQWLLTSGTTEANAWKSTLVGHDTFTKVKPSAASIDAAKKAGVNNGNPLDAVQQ
Assay [7] can be described thus: small-molecule binders of probe aInhba, primary screen, biochemical, small-molecule microarray, 635/667 nm fluorescence (AID 1148).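 Further: score merges 667nm spot fluorescence with signal-to-noise for antibody binding to printed compounds.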 Conditions: higher = more signal.
In assay [8] the target is Torsin-1A (Homo sapiens) (UniProt O14656). Nature of the assay: torsin A binders from cell lysate, primary screen, small-molecule microarray, wild-type, 635/667 nm (AID 1149). Conditions: COS7 hTOR1A-WT lysate, 635 nm fluorescence, higher = more signal.
Chain of Torsin-1A (Homo sapiens) (O14656 whole entry, looked up): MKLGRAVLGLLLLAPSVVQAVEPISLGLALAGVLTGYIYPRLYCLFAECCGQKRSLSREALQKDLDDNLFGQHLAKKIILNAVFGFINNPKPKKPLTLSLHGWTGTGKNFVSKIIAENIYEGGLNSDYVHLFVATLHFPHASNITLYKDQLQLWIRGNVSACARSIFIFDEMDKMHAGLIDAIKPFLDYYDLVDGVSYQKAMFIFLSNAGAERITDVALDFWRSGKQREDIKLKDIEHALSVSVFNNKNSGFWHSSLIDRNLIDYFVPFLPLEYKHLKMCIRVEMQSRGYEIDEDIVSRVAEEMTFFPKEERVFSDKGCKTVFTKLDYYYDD
The target is the same in assay [9]. Nature of the assay: small-molecule binders of mutant TOR1A in lysate, primary screen, cell lysate, small-molecule microarray, COS7 lysate, 635/667 nm fluorescence (AID 1150).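 Further: score pools 667 nm emission and signal to noise measuring lysate protein binding.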 Conditions: COS7 hTOR1A mutant lysate, 635 nm fluorescence, higher = more signal.
Assay [10] deals with Sonic hedgehog protein (Shh). Nature of the assay: small-molecule binders of Shh protein, primary screen, biochemical, small-molecule microarray, 635/667 nm fluorescence (AID 1151).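 Further: Shh protein binding to compounds spotted on small-molecule microarray slides; score combines spot fluorescence intensity with signal-to-noise across triplicate slides.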 Conditions: small-molecule microarray binding, 635 nm fluorescence; higher = more signal.
Assay [11] in a line: E. coli DRC41 culture turbidity changes, primary screen, E. coli filamentation inducer project, strain DRC41, OD650, 48 h (AID 1152).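 Further: E. coli MC1000 strain DRC41 lacking acrAB efflux pump and sulA.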 Conditions: E. coli DRC41 (acrAB sulA), higher = more signal, called active from +8 up or from −8 down.
A short description of assay [12]: small-molecule binders of probe aLefty1, primary screen, biochemical, small-molecule microarray, 635/667 nm fluorescence (AID 1153).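 Further: score merges spot fluorescence with signal-to-noise ratio from the scanned slide images.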 Conditions: higher = more signal.
Assay [13] is described as follows: PSAC antagonists in infected red cells, primary screen, cell-based, P. falciparum Indochina, OD700, 1 h (AID 1154). Conditions: P. falciparum Indochina infected RBC osmotic lysis, higher = more signal, called active from +8 up or from −8 down.
Assay [14] in a line: PSAC antagonists in infected red cells, primary screen, cell-based, P. falciparum Indochina, OD700, 2 h (AID 1155).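 Further: lysis reports solute entry through the parasite surface anion channel PSAC; channel blockers reduce lysis of infected cells.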 Conditions: P. falciparum Indochina infected erythrocytes, osmotic lysis OD700; higher = more signal, called active from +8 up or from −8 down.
Assay [15] is described as follows: osmotic lysis modulators in infected erythrocytes, primary screen, PSAC antagonist project, cell-based, P. falciparum Indochina, OD700, 3 h (AID 1156). The conditions noted are these: higher = more signal, called active from +8 up or from −8 down.
Assay [16] can be described thus: PSAC antagonists in infected red cells, primary screen, cell-based, P. falciparum Indochina, OD700, 18 h (AID 1157). The conditions noted are these: P. falciparum Indochina infected erythrocytes, osmotic lysis OD700, 18 h; higher = more signal, called active from +8 up or from −8 down.
A short description of assay [17]: modulators of S6 phosphorylation in cells, primary screen, cell-based, A549, cytoblot, luminescence, serum-stimulated (AID 1158).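 Further: serum-stimulated A549 lung adenocarcinoma cells; signal is phosphorylated S6 detected by cytoblot immunostaining with HRP secondary.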 The conditions noted are these: A549 phospho-S6 cytoblot, 5 h, higher = more signal.
For assay [18], the target named is NADPH oxidase 2 (Homo sapiens) (UniProt P04839). As to the kind of experiment: NOX2-dependent H2O2 signal modulators, primary screen, NOX inhibitor project, cell-based, HEK293-NOX2, PMA-stimulated, Amplex Red fluorescence (AID 1159). Further: test concentration not given here. Conditions: 45 min, higher = more signal, called active from +8 up or from −8 down.
Chain of NADPH oxidase 2 (Homo sapiens) (P04839 whole entry, looked up): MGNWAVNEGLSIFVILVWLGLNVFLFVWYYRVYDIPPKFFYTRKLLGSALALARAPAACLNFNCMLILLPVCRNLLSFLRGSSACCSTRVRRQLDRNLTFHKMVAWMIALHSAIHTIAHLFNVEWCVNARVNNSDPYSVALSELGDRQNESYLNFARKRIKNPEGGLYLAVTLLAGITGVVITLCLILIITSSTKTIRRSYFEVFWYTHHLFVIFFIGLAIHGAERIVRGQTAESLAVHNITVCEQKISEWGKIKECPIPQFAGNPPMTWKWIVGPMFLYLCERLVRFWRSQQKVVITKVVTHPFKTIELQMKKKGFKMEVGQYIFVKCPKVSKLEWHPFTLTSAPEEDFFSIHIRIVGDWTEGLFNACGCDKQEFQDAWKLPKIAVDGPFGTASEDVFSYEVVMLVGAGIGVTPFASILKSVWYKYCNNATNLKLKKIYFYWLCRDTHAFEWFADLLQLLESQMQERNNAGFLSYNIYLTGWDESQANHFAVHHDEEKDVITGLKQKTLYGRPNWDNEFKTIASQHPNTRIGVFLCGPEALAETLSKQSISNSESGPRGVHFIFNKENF
The target of assay [19] is NADPH oxidase 4 (Homo sapiens) (UniProt Q9NPH5). As to the kind of experiment: NOX4-dependent H2O2 signal modulators, primary screen, NOX inhibitor project, cell-based, HEK293-NOX4, tetracycline-induced, Amplex Red fluorescence (AID 1160). Conditions: 45 min, higher = more signal, called active from +8 up or from −8 down.
Chain of NADPH oxidase 4 (Homo sapiens) (Q9NPH5 whole entry, looked up): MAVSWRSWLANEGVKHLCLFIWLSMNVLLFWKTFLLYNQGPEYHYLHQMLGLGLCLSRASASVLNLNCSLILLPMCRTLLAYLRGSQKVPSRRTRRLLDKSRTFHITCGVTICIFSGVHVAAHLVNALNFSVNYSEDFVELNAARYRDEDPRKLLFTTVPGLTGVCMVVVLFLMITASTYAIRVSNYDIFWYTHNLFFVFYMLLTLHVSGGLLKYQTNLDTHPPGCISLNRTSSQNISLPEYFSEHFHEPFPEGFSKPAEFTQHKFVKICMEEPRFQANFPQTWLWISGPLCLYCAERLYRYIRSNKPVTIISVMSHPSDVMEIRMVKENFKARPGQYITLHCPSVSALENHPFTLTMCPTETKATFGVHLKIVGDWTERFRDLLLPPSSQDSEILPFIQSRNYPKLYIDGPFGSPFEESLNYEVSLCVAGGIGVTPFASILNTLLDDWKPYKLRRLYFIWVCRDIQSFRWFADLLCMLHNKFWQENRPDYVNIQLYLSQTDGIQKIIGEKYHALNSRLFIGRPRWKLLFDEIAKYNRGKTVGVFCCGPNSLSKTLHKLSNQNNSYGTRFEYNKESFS
The target of assay [20] is NADPH oxidase 5 (Homo sapiens) (UniProt Q96PH1). As to the kind of experiment: NOX5-dependent H2O2 signal modulators, primary screen, NOX inhibitor project, cell-based, HEK293-NOX5, Amplex Red fluorescence (AID 1161). Conditions: HEK293-NOX5, ionomycin, 45 min, higher = more signal.
Chain of NADPH oxidase 5 (Homo sapiens) (Q96PH1 whole entry, looked up): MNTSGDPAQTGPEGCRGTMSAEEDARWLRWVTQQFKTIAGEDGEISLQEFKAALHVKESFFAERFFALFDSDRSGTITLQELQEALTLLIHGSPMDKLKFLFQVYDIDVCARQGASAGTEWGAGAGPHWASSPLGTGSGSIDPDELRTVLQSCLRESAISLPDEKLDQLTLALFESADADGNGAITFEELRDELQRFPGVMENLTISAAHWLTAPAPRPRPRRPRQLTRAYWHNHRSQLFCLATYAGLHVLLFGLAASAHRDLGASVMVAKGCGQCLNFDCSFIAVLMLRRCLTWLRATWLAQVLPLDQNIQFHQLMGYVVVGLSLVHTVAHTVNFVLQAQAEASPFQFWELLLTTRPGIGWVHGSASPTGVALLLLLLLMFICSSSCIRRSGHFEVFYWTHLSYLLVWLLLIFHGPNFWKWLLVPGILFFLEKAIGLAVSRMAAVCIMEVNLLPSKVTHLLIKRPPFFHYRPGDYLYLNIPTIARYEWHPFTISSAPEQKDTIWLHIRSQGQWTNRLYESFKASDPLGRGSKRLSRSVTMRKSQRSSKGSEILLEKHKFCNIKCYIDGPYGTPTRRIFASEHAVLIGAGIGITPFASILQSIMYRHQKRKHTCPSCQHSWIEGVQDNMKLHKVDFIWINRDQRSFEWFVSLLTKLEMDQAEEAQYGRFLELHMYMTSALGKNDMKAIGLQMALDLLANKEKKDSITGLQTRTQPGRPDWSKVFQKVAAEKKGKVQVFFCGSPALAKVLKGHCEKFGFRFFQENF

The source made the active and inactive calls. Unless noted, how the calls were made is not given here.

With `C=CCNC(=O)[C@@H]1[C@H]2C(=O)O[C@H](c3ccccc3)[C@H](c3ccccc3)N2[C@H](c2ccc(O)cc2)[C@@]12C(=O)N(C(=O)OCCOC)c1ccc(C#CC3=CCCCC3)cc12`, the composite z-score in [1] was 0.432; in assay [6], 0.268; in assay [7] it was 0.0705; in the assay with Torsin-1A (Homo sapiens) [8], 0.87; in the assay with Torsin-1A (Homo sapiens) [9] it was 0.686; in [10], 1.86. In assay [12], this molecule came in with a composite z-score of 0.319. The z-score in [2] is -2.12 (inactive); in [3], 0.411 (inactive); in assay [4] it was 0.346 (inactive); in [5], -0.0705 (inactive); in assay [11], -1.1 (inactive); in assay [13] it was 1.78 (inactive). The z-score in assay [14] was 0.836 (inactive); in [15], -0.942 (inactive); in assay [16], 0.313 (inactive); in assay [17], 0.0229; in [18], 1.61 (inactive); in [19], 0.339 (inactive). Besides, the z-score in assay [20] amounted to 0.344.
For `COc1cc(NN2C(C(O)c3cc(OC)c(OC)c(OC)c3)C=CC3C(=O)N(C)C(=O)C32)cc(OC)c1OC` (stereo not given), the composite z-score was -0.019 in [1]; 0.853 in assay [6]; -0.0336 in [7]; 0.434 in the assay with Torsin-1A (Homo sapiens) [8]; 0.459 with Torsin-1A (Homo sapiens) [9]; 0.0774 in assay [10]. This molecule also gave a composite z-score in assay [12] of 0.179. Further, the z-score was -0.0088 (inactive) in assay [2]; -0.792 (inactive) in assay [3]; 0.243 (inactive) in assay [4]; 0.445 (inactive) in assay [5]; -1.12 (inactive) in assay [11]; 0.367 (inactive) in assay [13]. Further, the z-score in [14] was 0.0378 (inactive); in assay [15], 0.508 (inactive); in assay [16] it was 0.853 (inactive); in assay [17], -0.402; in [18] it was -1.81 (inactive); in assay [19], -2.26 (inactive). In addition, the z-score in assay [20] is -2.51.
On to `COC(=O)C(CC#Cc1ccc2c(c1)[C@]1(C(=O)N2)[C@H](c2ccc(O)cc2)N2[C@H](c3ccccc3)[C@H](c3ccccc3)OC(=O)[C@H]2[C@@H]1C(=O)NC[C@H](O)c1ccccc1)C(=O)OC`, for which the composite z-score was 0.0209 in assay [1]; 0.379 in assay [6]; 0.0769 in assay [7]; -0.207 with Torsin-1A (Homo sapiens) [8]; 0.276 with Torsin-1A (Homo sapiens) [9]; 1.68 in assay [10]. In addition, in assay [12], the composite z-score is -0.0518. Further, the z-score in [2] was -0.075 (inactive); in assay [3], 0.221 (inactive); in [4], -0.0566 (inactive); in assay [5] it was -0.0638 (inactive); in assay [11], -0.994 (inactive); in [13], 1.13 (inactive). Moreover, the z-score in [14] is 0.353 (inactive); in [15] it was -0.876 (inactive); in assay [16] it was -0.154 (inactive); in [17] it was -0.256; in assay [18], 1.39 (inactive); in assay [19] it was 0.318 (inactive). In assay [20], the z-score is 1.47.
For the molecule `COC(=O)C/C=C/C[C@]1(O)C(=O)N(C)c2ccccc21`, the composite z-score is 0.0325 in [1]; -0.373 in assay [6]; -0.104 in [7]; 0.325 with Torsin-1A (Homo sapiens) [8]; 0.582 with Torsin-1A (Homo sapiens) [9]; 0.775 in assay [10]. The same molecule showed a composite z-score in [12] of -0.147. For the same molecule, the z-score is -1.2 (inactive) in [2]; -0.716 (inactive) in [3]; 1.04 (inactive) in [4]; -1.55 (inactive) in assay [5]; 2.8 (inactive) in assay [11]; -0.526 (inactive) in assay [13]. Moreover, the z-score in [14] was -0.562 (inactive); in [15], -0.679 (inactive); in [16], -1.87 (inactive); in [17] it was 1.26; in assay [18], -0.563 (inactive); in assay [19] it was 0.4 (inactive). The same molecule returned a z-score in assay [20] of 0.882.
As for `COCCOC(=O)N1C(=O)[C@@]2(c3cc(C#CCC(C(=O)OC)C(=O)OC)ccc31)[C@H](c1ccc(OCCO)cc1)N1[C@H](c3ccccc3)[C@H](c3ccccc3)OC(=O)[C@H]1[C@@H]2C(=O)N1CCc2cc(OC)c(OC)cc2C1`, the composite z-score is 0.575 in assay [1]; 0.918 in [6]; -0.0087 in assay [7]; 0.843 with Torsin-1A (Homo sapiens) [8]; 0.769 with Torsin-1A (Homo sapiens) [9]; 1.8 in assay [10]. The composite z-score in assay [12] was determined as 0.269. In addition, the z-score was -1.35 (inactive) in assay [2]; -0.119 (inactive) in assay [3]; -0.0607 (inactive) in assay [4]; 0.936 (inactive) in [5]; -0.0746 (inactive) in assay [11]; 6.85 (inactive) in assay [13]. Moreover, the z-score in [14] is 2.56 (inactive); in assay [15] it was 0.324 (inactive); in assay [16], 1.78 (inactive); in [17] it was -0.215; in [18], 2.22 (inactive); in assay [19], 1.17 (inactive). In assay [20], this molecule returned a z-score of 1.29.

The record behind these values is PubChem BioAssay.
